EP2 antag = blocks the human prostaglandin E2 receptor EP2; P43116; C6 glioma cells expressing human EP2, cAMP TR-FRET; cells stimulated with saturating PGE2; inhibition, % at 25 µM; hit rate 0.52% among 260,000; AID 1422;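 active means percent inhibition above 40 after rounding to a whole number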;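 further: rat C6 glioma host cells with rolipram phosphodiesterase inhibitor present; the protocol text gives 20 µM as final concentration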
EP2 mod = modulators of human EP2 prostaglandin E2 receptor | P43116 | EP2-expressing cells, cAMP HTRF FRET, PGE2 co-stimulation | induction, % at 25 µM | hit rate 0.83% among 260,000 | AID 940;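 active means compounds whose cAMP rise, as percent of the full-agonist control response, exceeds 60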;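 further: rat C6 glioma line stably carrying human EP2 under a CMV promoter; the protocol text gives 20 µM as final concentration; 100% = response of wells given 1 µM PGE2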
HSV replic up = HSV replication enhancement | HSV replication augmentation in cells, fold increase | maximum fold increase | hit rate 0.005% among 220,000; in the data active means maximum fold increase above about 1.5; tested in PC3 cells
Furin inhibitor = human furin inhibition; purified furin, fluorogenic substrate cleavage; AID 463115; inhibition, % at 20 µM or 30 µM; P09958; hit rate 0.061% among 220,000; in the data active means inhibition above about 25%
p47phox inh = blocks human p47phox regulatory protein of NADPH oxidases; hit rate 0.53% among 220,000; p47phox/p22phox peptide binding, fluorescence polarization, 2 h; inhibition, % at 24.7 µM; P14598;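 active means inhibition above about 30%, limit read from the data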;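 further: 0% = p47phox with labelled peptide and 100% = labelled peptide alone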
Target sequence (P14598 whole entry, looked up): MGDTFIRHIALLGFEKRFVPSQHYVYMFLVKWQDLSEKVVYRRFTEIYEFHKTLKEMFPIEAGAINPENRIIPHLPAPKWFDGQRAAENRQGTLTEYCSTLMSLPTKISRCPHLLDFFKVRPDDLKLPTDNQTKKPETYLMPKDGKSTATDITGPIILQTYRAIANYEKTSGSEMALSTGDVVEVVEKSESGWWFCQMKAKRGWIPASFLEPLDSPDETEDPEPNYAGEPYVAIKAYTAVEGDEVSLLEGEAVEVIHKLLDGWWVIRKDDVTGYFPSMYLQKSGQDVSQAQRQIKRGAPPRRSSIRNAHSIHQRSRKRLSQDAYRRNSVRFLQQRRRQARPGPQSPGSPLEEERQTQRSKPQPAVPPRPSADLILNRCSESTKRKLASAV
Wee1 stabilizer = inhibitors of human Wee1 degradation | P30291 | hit rate 1.2% among 220,000 | HeLa Luc-Wee1K328M stability, luciferase luminescence; 100% = proteasome inhibitor MG132 effect | reporter increase, % at 5 µM;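 active means activation above the mean of all tested compounds plus 3 SD, set per screening run, cut at about 8.8% in these data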;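 further: cells exposed to compound for 20 h before luminescence read; 0% = DMSO alone and 100% = MG132 at 30 µM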
EP2 cAMP induct = human EP2 receptor cAMP induction, negative in counter-screens; calls only at 20 µM (by protocol); AID 1080; shares compounds with EP2 mod; hit rate 47% among 1,300; C6 glioma EP2 cells, cAMP HTRF induction; plus low (about EC15) PGE2 agonist;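 active means cAMP induction above 50% in the main assay while under 30% in all four parallel counter assays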;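 further: rat C6 glioma cells stably expressing human EP2 receptor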
Numbers without * were called inactive; i = inactive; x = not tested or not shown; + = active, no number. Most compounds without a hit are left out; they make up all but 2.8% or so of the library.

SMILES	EP2 antag	EP2 mod	HSV replic up	Furin inhibitor	p47phox inh	Wee1 stabilizer	EP2 cAMP induct
COc1cc(OC)c(OC)cc1CNCCNC(=O)c1cccs1	6	-8	x	x	x	x	x
COc1ccc(NC(=O)CSc2nnnn2-c2ccc(C)c(C)c2)cc1	7	-8	x	x	x	x	x
COC(=O)CSc1nc(-c2ccccc2)nc2ccccc12	3	68*	i	-21	-16	3	+
Cc1cc(NC(=O)c2cc(-c3ccncc3)nc3c(C)cccc23)no1	12	65*	i	-13	-3	7	i
CCN(CC)S(=O)(=O)c1ccc(S(=O)(=O)N2CCCCCC2)cc1	12	-16	x	x	x	x	x
O=c1c2ccccc2c(=O)n(Cc2ccccc2)n1Cc1ccccc1	3	66*	i	-3	-3	1	+
CCn1c2ccccc2c2cc(/C=N/n3c(C)nnc3C)ccc21	8	94*	i	-13	-7	-3	+
CC1CCc2c(sc3ncn(C4CCN(C(=O)C(C)C)CC4)c(=O)c23)C1 (centres undefined)	4	-52	x	x	x	x	x
Cc1noc(C)c1CSc1nc2ccccc2c(=O)n1-c1ccccc1	15	53	i	-25	-6	-2	i
COc1ccc(OC)c(C2/C(=C(/O)c3ccc(Cl)cc3)C(=O)C(=O)N2CC(C)O)c1 (centres undefined)	5	-8	x	x	x	x	x
Oc1ccc(-c2csc(-c3cccnc3)n2)c(O)c1	7	-9	i	-24	3	3	x
O=C(O)Cn1ccc([N+](=O)[O-])n1	8	-7	x	x	x	x	x
O=C(NC1CCCCC1)C(c1ccc(F)cc1)N(Cc1ccccc1)C(=O)CN1C(=O)c2ccccc2S1(=O)=O (centres undefined)	9	0	i	-8	-14	2	x
CCOCc1nnc(NC(=O)c2cccc(-n3nc(C)c(Cl)c3C)c2)s1	7	-17	x	x	x	x	x
CCOC(=O)c1c(NC(=O)CN2C(=O)NC3(CCCCCC3)C2=O)sc(C)c1-c1ccc(C)cc1	13	68*	x	-14	-7	-1	+
Cc1ccccc1CSCC(=O)Nc1ccccc1-c1ccccc1	0	81*	i	-8	-6	1	+
Cc1ccc(O)c(N=Cc2cc(Cc3ccccc3)cc([N+](=O)[O-])c2O)c1	6	69*	i	-14	-13	0	i
COc1ccc(CC(=O)O/N=C(\N)Cc2ccc(OC)c(OC)c2)cc1	6	12	i	-4	-3	5	x
CC1CCN(c2ccccc2NC(=O)c2ccc(F)cc2)CC1	2	75*	i	-10	-10	9.5*	i
Fc1ccc(C(c2ccc(F)cc2)N2CCN(C/C=C/c3ccccc3)CC2)cc1	8	46	i	-9	0	-4	i
CC(C(=O)NCc1ccco1)N(c1ccc(Oc2ccccc2)cc1)S(C)(=O)=O (centres undefined)	10	-115	x	x	x	x	x
CCc1ccccc1NC(=O)CSc1nnc2c3c(C)c(C)sc3ncn12	11	-31	x	x	x	x	x
O=C(COc1ccc(Br)cc1)Nc1ccc(-c2nnc(-c3ccco3)o2)cc1	0	75*	i	-19	-1	3	i
Cc1cc(C)c(C#N)c(Oc2ccccc2Br)n1	10	70*	i	-31	-12	3	i
CCOC(=O)C1CCCN(S(=O)(=O)c2ccc(S(=O)(=O)NC3CCCC3)cc2)C1 (centres undefined)	11	-60	x	x	x	x	x
SMILES	EP2 antag	EP2 mod	HSV replic up	Furin inhibitor	p47phox inh	Wee1 stabilizer	EP2 cAMP induct
COc1ccc(OC)c(C(=O)CSc2nnc(Cc3cccs3)n2CCc2ccccc2)c1	0	66*	i	-5	-87	4	+
c1ccc(-c2nnc(CN3CCN(c4ccccc4)CC3)o2)cc1	11	-47	i	-25	1	-1	x
CN(Cc1c(C(=O)N2CCc3ccccc3C2)nc2ccc(Cl)cn12)C(C1CC1)C1CC1	18	76*	i	-18	-1	0	i
c1ccc(CCn2nnnc2C(c2cccs2)N2CCc3ccccc3C2)cc1 (centres undefined)	8	15	x	x	x	x	x
CCOC(=O)c1nc2sc3c(c2c(=O)[nH]1)CCCC3	11	22	i	-27	-5	-2	x
Cc1ccccc1OCc1n[nH]c(=S)n1Cc1ccccc1	3	19	i	-18	-4	2	x
Cc1cc2c(=O)n(CC(=O)NCCN3CCc4ccccc43)cnc2s1	5	1	x	x	x	x	x
O=C(c1cc2sccc2n1Cc1ccc(F)cc1)N1CCCc2ccccc21	12	73*	i	-12	-23	3	+
Cc1noc(C)c1COC(=O)C(c1ccccc1)c1ccccc1	5	75*	i	-21	2	6	i
O=C(COC(=O)Cn1cnc2ccccc21)Nc1cc(S(=O)(=O)N2CCOCC2)ccc1Cl	-1	12	i	-7	-8	0	x
CCCC/C(=N\NC(=O)c1ccc(Br)o1)c1ccccc1	18	55	i	-25	-5	2	i
O=C(NCCCO)NC12CC3CC(CC(C3)C1)C2	6	-1	i	-4	-4	0	x
Cc1ccsc1-c1n[nH]c(=S)n1C1CCCCC1	6	63*	i	-4	15	-1	i
CC(=O)N1c2ccccc2C(C)(c2ccccc2)CC1(C)C (centres undefined)	8	78*	i	0	-13	2	+
CC(=O)c1ccc(S(=O)(=O)NCCCC(=O)NCCc2ccccn2)cc1	0	71*	i	-14	-12	-1	i
Cc1nnc(SCC(=O)Nc2ccc(C(C)(C)C)cc2)[nH]c1=O	7	14	x	x	x	x	x
Cc1ccccc1N=C1SCC(=O)N1Cc1ccccc1	12	67*	i	-18	-7	0	+
COc1ccc(-n2c(COc3ccc(Cl)cc3)nnc2SCc2ccc(C#N)cc2)cc1	5	53	i	-1	2	-2	i
N#CC1=C(S)N(c2ccccc2)C2(CCCCC2)NC1=O	13	71*	x	-10	-6	3	i
CC1(C)OC(c2ccccc2)=C/C(=C/C=Nc2ccccc2)O1	14	66*	i	-11	-5	-2	i
O=C(CSCc1cccc(Cl)c1)Nc1ccccc1-c1ccccc1	9	67*	i	-7	5	1	+
CC(=O)N1N=C2/C(=C/c3ccccc3)CCCC2C1c1ccccc1 (centres undefined)	8	70*	i	-11	-3	-3	i
O=S(=O)(c1cccc(C(F)(F)F)c1)N1c2ccccc2-n2cccc2[C@H]1c1cccnc1	37	52	x	x	x	x	+
COc1ccc(C(=O)c2ccccc2)c(O)c1	3	41	i	-18	2	-3	+
COc1ccc(NC(=S)N(CCCN2CCOCC2)C(C)c2cc3cccc(OC)c3o2)cc1 (centres undefined)	4	25	i	-32	-4	1	x

Source: PubChem BioAssay (several laboratories)
